From PubChem BioAssay
Several values for one entry are separate records, joined by “and”; a condition that tells them apart may be missing. Identical values can stand only once. Activity calls are given as the source filed them.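 How the source made its calls, unless noted: active means normalized viability below 100% at a tested concentration; inactive means the rest.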

How the values were obtained:
[1] = Wnt pathway potentiators raising nuclear beta-catenin – imaging, WNT3A-conditioned medium, mouse C2C12, NPC library, primary screen (AID 1117326; in the data active means nuclear beta-catenin stimulation mostly above about 4.2%, no sharp cut-off; inactive means mostly below about 10%); settings: stronger effect = higher value
[2] = stimulators of insulin release from INS-1E, primary screen, cell-based, 5 mM glucose, NPC library (AID 1117329;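 active means compound raises insulin release from rat beta cells at 5 mM glucose, no numeric limit stated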); settings: rat INS-1E insulin secretion, at 10 µM, stronger effect = higher value
[3] = growth inhibition of GSK3B-pretreated HCT116 cells – cell-based, CellTiter-Glo, 0.2 to 20 µM (AID 1117336;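 active means compounds lowering colon cancer cell viability after pretreatment blocking the GSK3B kinase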); settings: HCT116 viability after GSK3B inhibitor, at 20 µM, stronger effect = higher value
[4] = inhibition of endothelial tube formation, primary screen, imaging, VEGF stimulated, CD31 staining, tube area, NPC library (AID 1117340;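 active means compound that reduces growth-factor-driven endothelial tube area in a mixed cell culture, no cutoff stated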); settings: VEGF-stimulated ADSC/ECFC co-culture, at 10 µM, stronger effect = higher value
[5] = GLP1 release stimulators, primary, NCI-H716, NPC library (AID 1117341;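 active means compound raises GLP1 secretion from the human gut endocrine cells, with no numeric limit stated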); settings: NCI-H716 cells, at 10 µM, stronger effect = higher value
[6] = HCT116 colon cancer cell growth inhibition, primary screen, CellTiter-Glo luminescence, NPC library (AID 1117342;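 active means compounds that lower survival of HCT116 colon cancer cells in the luminescence readout, no numeric limit stated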); settings: at 20 µM (top of the series)
[7] = reduced SW480 viability measured with CellTiter-Glo, NPC library, primary (AID 1117343;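 active means compounds that lower viability of the colon cancer cells in the luminescence readout, with no numeric limit stated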); settings: CellTiter-Glo luminescence; at 20 µM (top of the series) unless noted
[8] = NPC library primary testing for decreased DLD-1 cell viability via CellTiter-Glo (AID 1117346;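 active means compounds that lower survival of DLD-1 colon cancer cells in the luminescence readout, no cutoff given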); settings: DLD-1 viability, CellTiter-Glo luminescence; at 20 µM (top of the series)
[9] = EMT-state selective cytotoxicity in co-culture – imaging, PC-3E GFP, TEM4-18 mCherry, primary screen (AID 1345086;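 active means compounds killing one labelled cell type while sparing the other, by normalised counts and ratio limits, not self-fluorescent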;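 further: cells exposed to compound for 72 h before imaging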;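 on red/green cell ratio (normalised): normalised mesenchymal count divided by normalised epithelial count so high means epithelial killing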); settings: PC-3E GFP / TEM4-18 mCherry co-culture, imaging cell counts, at 1 µM
[10] = viability loss with induced miR-34 in A549 – imaging, A549 dox-inducible miR-34, nuclei and caspase counts, primary screen (AID 1347080;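 active means compounds whose cell count with miR-34 switched on is under 0.7 times the count with it off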); settings: A549 miR-34 inducible, Hoechst nuclei count, 48 h
[11] = MELAS cybrid and Rieske KO viability enhancers – cell-based, MELAS cybrids, Rieske KO mouse fibroblasts, CellTiter-Glo, primary screen (AID 1508586;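 active means mean z-score across replicates of 1.96 or higher in either the MELAS or the Rieske mutant cell line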;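 further: z relative to plate mean and SD of compound and empty wells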); settings: low glucose
[12] = drug combination growth inhibition, ovarian cancer – cell-based, oncology-focused library, rucaparib conditional, profiling panel (AID 1508598); settings: patient-derived ovarian cancer cells, CellTiter-Glo viability, 144 h, stronger effect = lower value
[13] = biological target: NAD(+) hydrolase SARM1 (Homo sapiens) (UniProt Q6SZW1); assay: blocking NAD cleavage by SARM1 SAM-TIR – cell lysate, NAD-Glo luminescence (AID 1508614;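 active means compound whose remaining NAD level is above about 45 nM, limit read from the data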); settings: SAM-TIR HEK293T lysate NADase, at 1 µM, stronger effect = higher value
[14] = growth inhibition, single agent or in combination, cell-based, chromothripsis tumors, cisplatin or BGB combos (AID 1671449; in the data active means inhibition above about 80%;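 further: cells exposed for 96 hours; 0% = vehicle DMSO and 100% = killing by high DMSO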); settings: LFS_MB_P medulloblastoma cells
[15] = growth inhibition, single agent and combos, cell-based, chromothripsis tumors, cisplatin or BGB combos (AID 1671450; in the data active means inhibition above about 80%;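 further: cells exposed to compound for four days; 0% = vehicle DMSO and 100% = cell killing by high DMSO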); settings: HDN33 neuroblastoma cells, stronger effect = higher value
[16] = growth inhibition, single agents and combos, ICB984, cell-based, cisplatin or BGB combos, synergistic combos for chromothripsis tumors (AID 1671451; call rule not given here;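 further: cells exposed for 96 hours before readout; 0% = vehicle DMSO and 100% = killing by high DMSO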); settings: ICB984 medulloblastoma cells, drug combinations, stronger effect = higher value
[17] = growth inhibition, single agents and combos, HTB85, cell-based, BGB or cisplatin IC20 combos, synergistic combos for chromothripsis tumors (AID 1671453; in the data active means inhibition above about 80%;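 further: cells exposed for 96 hours before readout; 0% = vehicle DMSO and 100% = high DMSO killing control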); settings: HTB85 osteosarcoma cells, drug combinations, stronger effect = higher value
[18] = growth inhibition, MDA-MB-436, cell-based, BGB or cisplatin combos, synergistic combos for chromothripsis tumors (AID 1671458; call rule not given here;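 further: cells exposed for 96 hours; 0% = vehicle DMSO and 100% = killing by high DMSO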); settings: MDA-MB-436 breast carcinoma growth inhibition, drug combinations, stronger effect = higher value

Chain of NAD(+) hydrolase SARM1 (Homo sapiens) (Q6SZW1 whole entry, looked up): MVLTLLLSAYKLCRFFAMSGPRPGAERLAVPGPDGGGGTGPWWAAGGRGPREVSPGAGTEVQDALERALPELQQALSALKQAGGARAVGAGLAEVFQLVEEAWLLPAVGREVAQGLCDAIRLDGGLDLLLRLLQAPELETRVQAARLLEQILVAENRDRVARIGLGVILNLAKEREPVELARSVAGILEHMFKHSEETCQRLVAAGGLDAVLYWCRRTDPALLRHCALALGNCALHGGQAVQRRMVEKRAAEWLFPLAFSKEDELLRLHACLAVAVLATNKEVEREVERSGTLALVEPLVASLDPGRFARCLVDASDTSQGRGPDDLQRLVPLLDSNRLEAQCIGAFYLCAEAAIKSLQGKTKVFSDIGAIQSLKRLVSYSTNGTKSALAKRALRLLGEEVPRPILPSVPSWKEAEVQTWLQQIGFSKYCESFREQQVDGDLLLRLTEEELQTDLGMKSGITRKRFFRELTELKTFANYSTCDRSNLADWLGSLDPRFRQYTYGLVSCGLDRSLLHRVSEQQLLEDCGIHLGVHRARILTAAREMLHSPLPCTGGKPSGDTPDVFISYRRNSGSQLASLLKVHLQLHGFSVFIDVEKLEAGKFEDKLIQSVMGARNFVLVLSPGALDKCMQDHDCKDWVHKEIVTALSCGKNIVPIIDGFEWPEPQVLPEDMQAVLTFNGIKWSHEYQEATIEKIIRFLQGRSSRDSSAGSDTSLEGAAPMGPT

For `O=C(CCCCCCC(=O)Nc1ccccc1)NO`, the nuclear beta-catenin stimulation ([1]; at 10 µM) was 7.6% (inactive), the nuclear beta-catenin stimulation ([1]; stimulation, at 2 µM) was 7.1% and the insulin secretion stimulation [2] was -1.2% (inactive). The viability decrease [3] was 53.5% (active), the tube area decrease [4] was 103% (active) and the GLP1 secretion stimulation [5] was 0.5% (inactive). For the same compound, the inhibition of viability [6] was 108% (active), the viability decrease (inhibition) [7] was 110% (active) and the viability decrease (inhibition) [8] was 58% (active). The red/green cell ratio (normalised) ([9]; actives lie on both sides, counts scaled to control wells, 1 = unselective) was 1.29 (inactive), the normalised cell number ([9]; measured here: epithelial PC-3E GFP cell survival) was 0.33 and the normalised cell number ([9]; measured here: mesenchymal TEM4-18 mCherry cell survival) was 0.42. For the same compound, the fold change ([10]; stronger effect = lower value, cell number ratio, induced over uninduced) was 1.09 (inactive) and 1.01 (inactive) and 0.979 (inactive), the fold change ([10]; measured here: relative caspase fold change +Dox/-Dox) was 0.756 and 1.04 and 1.07 and the cell count ([10]; measured here: total cells with miR-34 induction, stronger effect = lower value) was 1690 and 5020 and 1390. The cell count ([10]; measured here: total cells without miR-34 induction) was 1540 and 4980 and 1420, the z-score ([11]; MELAS cybrid survival, CellTiter-Glo 48 h, stronger effect = higher value) was 0.575 (inactive) and -2.2 (inactive) and the z-score ([11]; Rieske KO mouse fibroblast survival, CellTiter-Glo 72 h) was 0.979 and -1.4. For the same compound, the viability ([12]; at 0.000305 µM, OCI-C5x cells, with rucaparib 10 µM, 100% = cells with rucaparib alone) was 108% (inactive), the viability ([12]; at 0.000305 µM, OCI-C5x cells, without rucaparib) was 108% (inactive) and the viability ([12]; at 0.000305 µM, OCI-P5x cells, with rucaparib 20 µM, 100% = cells with rucaparib alone) was 87.7% (active). For the same compound, the viability ([12]; at 0.000305 µM, OCI-P5x cells, without rucaparib) was 91.8% (active), the viability ([12]; at 0.00122 µM, OCI-C5x cells, with rucaparib 10 µM, 100% = cells with rucaparib alone) was 112% (inactive) and the viability ([12]; at 0.00122 µM, OCI-C5x cells, without rucaparib) was 106% (inactive). The viability ([12]; at 0.00122 µM, OCI-P5x cells, with rucaparib 20 µM, 100% = cells with rucaparib alone) was 83% (active), the viability ([12]; at 0.00122 µM, OCI-P5x cells, without rucaparib) was 97.1% (active) and the viability ([12]; at 0.00488 µM, OCI-C5x cells, with rucaparib 10 µM, 100% = cells with rucaparib alone) was 113% (inactive). The viability ([12]; at 0.00488 µM, OCI-C5x cells, without rucaparib) was 110% (inactive), the viability ([12]; at 0.00488 µM, OCI-P5x cells, with rucaparib 20 µM, 100% = cells with rucaparib alone) was 109% (inactive) and the viability ([12]; at 0.00488 µM, OCI-P5x cells, without rucaparib) was 96.9% (active). For the same compound, the viability ([12]; at 0.0195 µM, OCI-C5x cells, with rucaparib 10 µM, 100% = cells with rucaparib alone) was 111% (inactive), the viability ([12]; at 0.0195 µM, OCI-C5x cells, without rucaparib) was 114% (inactive) and the viability ([12]; at 0.0195 µM, OCI-P5x cells, with rucaparib 20 µM, 100% = cells with rucaparib alone) was 112% (inactive). The viability ([12]; at 0.0195 µM, OCI-P5x cells, without rucaparib) was 93.3% (active), the viability ([12]; at 0.0781 µM, OCI-C5x cells, with rucaparib 10 µM, 100% = cells with rucaparib alone) was 110% (inactive) and the viability ([12]; at 0.0781 µM, OCI-C5x cells, without rucaparib) was 108% (inactive). The viability ([12]; at 0.0781 µM, OCI-P5x cells, with rucaparib 20 µM, 100% = cells with rucaparib alone) was 96.2% (active), the viability ([12]; at 0.0781 µM, OCI-P5x cells, without rucaparib) was 83% (active) and the viability ([12]; at 0.313 µM, OCI-C5x cells, with rucaparib 10 µM, 100% = cells with rucaparib alone) was 57.7% (active). The viability ([12]; at 0.313 µM, OCI-C5x cells, without rucaparib) was 57.4% (active), the viability ([12]; at 0.313 µM, OCI-P5x cells, with rucaparib 20 µM, 100% = cells with rucaparib alone) was 61.2% (active) and the viability ([12]; at 0.313 µM, OCI-P5x cells, without rucaparib) was 46.1% (active). For the same compound, the viability ([12]; at 1.25 µM, OCI-C5x cells, with rucaparib 10 µM, 100% = cells with rucaparib alone) was 73.9% (active), the viability ([12]; at 1.25 µM, OCI-C5x cells, without rucaparib) was 52.8% (active) and the viability ([12]; at 1.25 µM, OCI-P5x cells, with rucaparib 20 µM, 100% = cells with rucaparib alone) was 65.9% (active). The viability ([12]; at 1.25 µM, OCI-P5x cells, without rucaparib) was 55.9% (active), the viability ([12]; at 5 µM, OCI-C5x cells, with rucaparib 10 µM, 100% = cells with rucaparib alone) was 8.43% (active) and the viability ([12]; at 5 µM, OCI-C5x cells, without rucaparib) was 7.74% (active). For the same compound, the viability ([12]; at 5 µM, OCI-P5x cells, with rucaparib 20 µM, 100% = cells with rucaparib alone) was 8.03% (active), the viability ([12]; at 5 µM, OCI-P5x cells, without rucaparib) was 14.8% (active) and the remaining NAD [13] was 10 nM (inactive). The inhibition ([14]; at 0.5 µM, stronger effect = higher value) was 76.8% (inactive), the inhibition ([14]; measured here: combination with BGB IC20, at 0.005 µM) was -24% and the inhibition ([14]; measured here: combination with BGB IC40, at 0.005 µM) was -25.1%. It also gave an inhibition ([14]; measured here: combination with BGB IC40, at 0.05 µM) of -21.7%, an inhibition ([14]; measured here: combination with cisplatin, at 0.5 µM, stronger effect = higher value) of 48.5% and an inhibition ([14]; measured here: combination with cisplatin, at 5 µM, stronger effect = higher value) of 107%. The inhibition ([15]; BGB combo, at 5 µM) was 92.3%, the inhibition ([15]; at 0.5 µM) was 20.4% (inactive) and the inhibition ([15]; cisplatin combo, at 5 µM) was 98%. For the same compound, the inhibition ([15]; measured here: with BGB IC20 combination, at 0.5 µM) was 5.45%, the inhibition ([15]; measured here: with cisplatin IC20 combination, at 0.5 µM) was 18.5% and the inhibition ([15]; single agent, at 5 µM) was 96.3%. For the same compound, the inhibition ([16]; BGB IC20 combo, at 0.005 µM) was -9.97%, the inhibition ([16]; BGB IC40 combo, at 0.005 µM) was -34% and the inhibition ([16]; BGB IC40 combo, at 0.05 µM) was 71.5%. The inhibition ([16]; at 0.5 µM) was -21.1% (inactive), the inhibition ([16]; cisplatin combo, at 0.05 µM) was 70.7% and the inhibition ([16]; cisplatin combo, at 0.5 µM) was -19.8%. The inhibition ([16]; cisplatin combo, at 5 µM) was -86.6%, the inhibition ([16]; measured here: 5 uM single agent, at 5 µM) was -52.1% and the inhibition ([17]; at 0.5 µM) was 1.09% (inactive). The inhibition ([17]; measured here: with BGB IC20, at 0.5 µM) was -18.4%, the inhibition ([17]; measured here: with BGB IC20, at 5 µM) was 80.9% and the inhibition ([17]; measured here: with cisplatin IC20, at 0.5 µM) was 21.1%. The inhibition ([17]; measured here: with cisplatin IC20, at 5 µM) was 89.9%, the inhibition ([17]; single agent, at 5 µM) was 87.5% and the inhibition ([18]; at 0.5 µM) was -18.9% (inactive). The inhibition ([18]; measured here: BGB combination, at 0.5 µM) was -38.5%, the inhibition ([18]; measured here: BGB combination, at 5 µM) was 32% and the inhibition ([18]; measured here: cisplatin combination, at 0.5 µM) was -20.9%. The inhibition ([18]; measured here: cisplatin combination, at 5 µM) was 36.6%.
